# Results: PubChem BioAssay (NCATS)
# Results filed as inconclusive are left out. Active and inactive are the calls of the source. The call rests on the fitted dose curve; in most records, active means well fitted cell-killing curve with a large enough effect; inconclusive means small, poorly fitted or top-dose-only effect, or effect the other way; inactive means flat fitted curve, though single readings scatter.
# Test system: SKOV3
# Assay: Primary qHTS to identify gynecologic anti-cancer compounds using libraries of approved drugs and bioactive compounds (AID 1345084); further: nearly all actives have a fitted effect of over 55% in size
# Conditions: Gynecologic cancer cell panel viability, ATPlite luminescence, 48 h; series mostly up to 57.5 µM; activity change, negative = cytotoxicity: at the top concentration
# Method in brief: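 Luminescence from the ATPlite ATP-monitoring reagent indicates viable cell number; lower signal means cytotoxicity. Cells received compound 16 h after seeding and were exposed for 48 h across five concentrations.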
# On the % scale 0 is the no-effect control and ±100 the full control effect; potency means the concentration at half of the fitted maximal effect.
SMILES,"activity change, negative = cytotoxicity",Potency
CN1Cc2c(N)cccc2C(c2ccccc2)C1 (stereo not given),-6.62% (inactive),–
COc1cc2c(Nc3ccc(Cl)c(Cl)c3F)ncnc2cc1OCC1C[C@@H]2CN(C)C[C@@H]2C1 (stereo not given in full),–,14.1 µM (active)
NS(=O)(=O)OC[C@@H]1C[C@@H](n2ccc3c(N[C@H]4CCc5ccccc54)ncnc32)C[C@@H]1O,–,10 µM (active)
OC[C@H]1O[C@@H](OCCc2ccc(O)cc2)[C@H](O)[C@@H](O)[C@@H]1O,-0.878% (inactive),–
CCC(=O)NS(=O)(=O)c1ccc(-c2c(-c3ccccc3)noc2C)cc1,-1.77% (inactive),–
O=C(O)C[C@@H](NC(=O)c1cc(-c2ccc(-c3ccncc3)cc2)cs1)c1ccccc1,-15.3% (inactive),–
CC(C)Nc1cc(-c2c[nH]c(C(=O)N[C@H](CO)c3cccc(Cl)c3)c2)c(Cl)cn1,-37.6% (inactive),–
CC1(C)O[C@]23C[C@H]1C[C@H](OC(=O)c1ccoc1)[C@]2(C)[C@@H](OC(=O)c1ccoc1)CCC3(C)O (stereo not given in full),-4.11% [at 25.3 µM] (inactive),–
CCCn1cnc2c(NCc3ccccc3)nc(N[C@H](CC)CO)nc21,18.6% (inactive),–
CC[C@H]1OC(=O)C[C@@H](O)[C@H](C)[C@@H](O[C@@H]2O[C@H](C)[C@@H](O)[C@H](N(C)C)[C@H]2O)[C@@H](CCN2C[C@H](C)C[C@H](C)C2)C[C@@H](C)C(=O)/C=C/C(C)=C/[C@@H]1CO[C@@H]1O[C@H](C)[C@@H](O)[C@@H](OC)[C@H]1OC,7.34% (inactive),–
COc1cc(C(O)C(CO)Oc2ccc(CCCO[C@@H]3O[C@@H](C)[C@H](O)[C@@H](O)[C@H]3O)cc2OC)ccc1O (stereo not given in full),21.2% [at 25.3 µM] (inactive),–
CC12CCC3c4ccc(O)cc4CCC3C1CCC2OC1OC(C(=O)O)C(O)C(O)C1O (stereo not given),23.8% (inactive),–
Oc1ccc([C@H]2COc3cc(O)ccc3C2)cc1,10.5% (inactive),–
C[C@]12C=CC(=O)C=C1CC[C@@H]1[C@@H]2[C@@H](O)C[C@@]2(C)[C@H]1CC[C@]2(O)C(=O)COC(=O)CCC(=O)O,-6.64% (inactive),–
CC(C)CC(=O)n1cc(C(N)=O)c(=O)cc1C(O)c1ccccc1 (stereo not given),10.9% [at 38.5 µM] (inactive),–
COc1ccc(C2=CC(=O)OC2Cc2ccc(O)cc2)c(O)c1 (stereo not given),-5.25% [at 38.5 µM] (inactive),–
CCC[C@@H]1C[C@@H](C(=O)N[C@@H]([C@H]2O[C@H](SC)[C@H](OP(=O)(O)O)[C@@H](O)[C@H]2O)[C@H](C)Cl)N(C)C1,-4.48% [at 25.3 µM] (inactive),–
COc1ccc(C[C@H](N)C(=O)N[C@H]2[C@@H](O)[C@H](n3cnc4c(N(C)C)ncnc43)O[C@@H]2CO)cc1,–,3.55 µM (active)
Cc1ccc(Sc2cncc3sc(C(N)=O)cc23)cc1,-0.96% (inactive),–
Nc1c(Br)cc(Br)cc1CNC1CCC(O)CC1 (stereo not given),-23.6% (inactive),–
CCC(=O)O[C@]1(C(=O)CCl)[C@@H](C)C[C@H]2[C@@H]3C[C@H](F)C4=CC(=O)C=C[C@]4(C)[C@@]3(F)[C@@H](O)C[C@@]21C,-4.04% (inactive),–
Cn1c(=O)cc(N2CCCC(N)C2)n(Cc2ccccc2C#N)c1=O (stereo not given),26.9% (inactive),–
CC1=C(C)C(=O)OC(C(C)C2C(O)CC3C4C5OC5C5(O)CC(OC6OC(CO)C(O)C(O)C6O)CC(O)C5(C)C4CCC32C)C1 (stereo not given),-5.01% [at 25.3 µM] (inactive),–
C[C@@H]1C[C@H]2[C@@H]3CCC4=CC(=O)C=C[C@]4(C)[C@@]3(F)[C@@H](O)C[C@]2(C)[C@@]1(O)C(=O)COP(=O)(O)O,-1.02% (inactive),–
CC(=O)c1cnc2ccc(-c3cc(Cl)c(O)c(Cl)c3)nc2c1NC1CCC(CN(C)C)CC1 (stereo not given),–,0.891 µM (active)
COc1cc(N2CCC(N(C)C)CC2)ccc1Nc1ncc(Cl)c(Nc2ccccc2P(C)(C)=O)n1,–,3.55 µM (active)
CC1=C2[C@@H]([C@H](C)CC[C@H]2/C=C(\C)C(=O)O)[C@H](O)C1,-13.8% (inactive),–
C#C[C@]1(O)CC[C@H]2[C@@H]3CCC4=C/C(=N/O)CC[C@@H]4[C@H]3CC[C@@]21CC,0% (inactive),–
CC(C)[C@H]1CCC(CO)=C[C@@H]1/C=C(\CO)C(=O)O,-5.41% (inactive),–
CC(=O)OC(C)OC(=O)C(C)c1ccc(-c2ccccc2)c(F)c1 (stereo not given),22% (inactive),–
